The test system of test [1] is Plasmodium falciparum Sir2 (PF13_0152, Sir2A). The experiment in a line: Plasmodium falciparum Sir2A binding compounds – biochemical, small-molecule microarray, 635 nm fluorescence, primary screen (AID 1098).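 Note: score merges spot fluorescence intensity with its signal-to-noise ratio.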 As to conditions: fluorescence 635 nm, higher = more signal.
Test [2] in a line: probe aDKK1 binding to arrayed compounds – biochemical, biotinylated probe, 635/667 nm fluorescence, primary screen (AID 1099).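 Note: score merges 667nm spot fluorescence with signal to noise across triplicate slides.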 As to conditions: small-molecule microarray, higher = more signal.
Test [3] is described as follows: probe aCHRDL2 binding to arrayed compounds – biochemical, biotinylated probe, 635/667 nm fluorescence, primary screen (AID 1100). As to conditions: small-molecule microarray, higher = more signal.
Test [4] is described as follows: change in splice reporter luminescence, either direction, cell-based, HEK293, spliceosome inhibition project, primary screen (AID 1101).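 Note: HEK293 cells carrying a splicing-competent luciferase reporter gene; test concentration not given here.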 As to conditions: HEK293 splicing luciferase reporter, 24 h, higher = more signal, called active from +8 up or from −8 down. (In general: In a reporter assay the amount or activity of a reporter protein is the signal.)
For test [5], the target named is Fibroblast growth factor 10 (Homo sapiens) (UniProt O15520). The experiment in a line: compounds binding fibroblast growth factor 10 – biochemical, small-molecule microarray, 635 nm fluorescence, primary screen (AID 1102). As to conditions: FGF10 binding, fluorescence 635 nm, higher = more signal.
Test [6] relates to glycogen synthase kinase-3 (GSK3A per assay name; protocol says GSK3B). Kind of test: compounds binding glycogen synthase kinase-3 – biochemical, small-molecule microarray, 635 nm fluorescence, GSK3A, primary screen (AID 1103). Note: the record names both GSK3A and GSK3B. As to conditions: fluorescence 635 nm, higher = more signal.
Test [7] has as its target Epidermal growth factor receptor (Homo sapiens) (UniProt P00533). Kind of test: compounds binding epidermal growth factor receptor – biochemical, small-molecule microarray, 635 nm fluorescence, primary screen (AID 1104).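 Note: score merges 667 nm emission intensity with spot signal to noise over triplicate slides.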 As to conditions: EGFR binding, higher = more signal.
Test [8] concerns the target Follistatin-related protein 3 (Homo sapiens) (UniProt O95633). Kind of test: compounds binding follistatin-related protein 3 – biochemical, small-molecule microarray, 635 nm fluorescence, primary screen (AID 1105).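 Note: score merges emission near 667 nm and signal to noise per printed spot across three slides.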 As to conditions: FSTL3 binding, higher = more signal.
Test [9] concerns the target Dickkopf-related protein 1 (Homo sapiens) (UniProt O94907). Kind of test: small molecules binding DKK1 protein – biochemical, small-molecule microarray, 635 nm fluorescence scan, primary screen (AID 1106).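 Note: score merges emission near 667 nm with signal to noise over three replicate slides.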 As to conditions: higher = more signal.
For test [10], the system named is Inhibin beta A chain (activin A). The experiment in a line: small molecules binding activin A – biochemical, small-molecule microarray, 635 nm fluorescence scan, primary screen (AID 1107).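 Note: mouse activin A protein probed at 4.33 µg/mL on printed slides; score merges bound-protein fluorescence near 667 nm with spot signal-to-noise.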 As to conditions: INHBA, higher = more signal.
Test [11] relates to Human papillomavirus type 1a protein E7 (residues 44-93). The experiment in a line: small molecules binding HPV E7 44-93 – biochemical, small-molecule microarray, residues 44-93, 635 nm fluorescence, primary screen (AID 1108).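 Note: E7 fragment applied at 1 µg/mL in TBST for 1 h at 4 C; score combines spot fluorescence with its signal to noise ratio.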 As to conditions: fluorescence 635 nm, higher = more signal.
The nature of test [12]: hepatitis C replication reporter changes, two-sided – Huh7 cells, luciferase reporter, HCV replication inhibitor project, primary screen (AID 1109).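 Note: huh7 hepatoma cells harbouring a luciferase neomycin HCV replicon reporter; luciferase luminescence as measure of HCV replicon replication; test concentration not given here.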 As to conditions: Huh7 HCV replicon luciferase reporter, 48 h; higher = more signal.
Test [13] deals with Left-right determination factor 2 (Homo sapiens) (UniProt O00292). The experiment in a line: small molecules binding LEFTY2 protein – biochemical, small-molecule microarray, 635 nm fluorescence scan, primary screen (AID 1110). As to conditions: higher = more signal.
The target of test [14] is Calmodulin-1 (Homo sapiens) (UniProt P0DP23). Kind of test: small molecules binding calmodulin-1 with EGTA – biochemical, small-molecule microarray, Cy5-labelled CALM1, profiling panel (AID 1111).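 Note: labelled calmodulin applied in Tris saline Tween buffer holding calcium plus EGTA and DTT.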 As to conditions: Cy5-CALM1 binding fluorescence, higher = more signal.
The target is the same in test [15]. The experiment in a line: small molecules binding Ca-loaded calmodulin-1 – biochemical, small-molecule microarray, Cy5-labelled CALM1, plus calcium, artefact control for SMM control-protein annotation, profiling panel (AID 1112).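 Note: score merges spot fluorescence with signal to noise from triplicate slides.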 As to conditions: Cy5-CALM1 binding fluorescence, higher = more signal.
Test [16] in a line: probe aWnt5a binding to arrayed compounds – biochemical, biotinylated probe, 635/667 nm fluorescence, primary screen (AID 1113).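 Note: score merges 667 nm fluorescence intensity with signal-to-noise per printed feature.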 As to conditions: small-molecule microarray, higher = more signal.
Test [17] in a line: probe aShh binding to arrayed compounds – biochemical, biotinylated probe, 635/667 nm fluorescence, primary screen (AID 1114).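 Note: probe is biotin-labelled aShh protein from a stem cell growth factor screen; measures binding of labelled protein to compounds printed on the slide; score merges feature fluorescence at 667 nm with signal-to-noise.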 As to conditions: small-molecule microarray, higher = more signal.
Test [18] can be described thus: probe aNog binding to arrayed compounds – biochemical, biotinylated probe, 635/667 nm fluorescence, primary screen (AID 1115).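 Note: probe is biotinylated aNog protein used at 0.15 µg/mL for 1 h at 4 C; z-score combines 667 nm fluorescence of each spot with its signal to noise.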 As to conditions: small-molecule microarray, higher = more signal.
In test [19] the target is Torsin-1A-interacting protein 1 (Homo sapiens) (UniProt Q5JTV8). The experiment in a line: compound microarray binding of lysate hLAP1 – cell lysate, small-molecule microarray, COS7 lysate, 635/667 nm fluorescence, primary screen (AID 1116). As to conditions: 635 nm fluorescence, higher = more signal.
Test [20] addresses Alpha-bungarotoxin (Bungarus multicinctus) (UniProt P60615). Kind of test: compounds binding labelled alpha-BTX control protein – biochemical, small-molecule microarray, Alexa647 label, 635/667 nm fluorescence, artefact control for SMM control protein annotation, profiling panel (AID 1117). As to conditions: alpha-BTX-A647 binding fluorescence, higher = more signal.

Structures are written as SMILES. Active and inactive are the calls of the source.

Sequence of Follistatin-related protein 3 (Homo sapiens) (O95633 whole entry, looked up): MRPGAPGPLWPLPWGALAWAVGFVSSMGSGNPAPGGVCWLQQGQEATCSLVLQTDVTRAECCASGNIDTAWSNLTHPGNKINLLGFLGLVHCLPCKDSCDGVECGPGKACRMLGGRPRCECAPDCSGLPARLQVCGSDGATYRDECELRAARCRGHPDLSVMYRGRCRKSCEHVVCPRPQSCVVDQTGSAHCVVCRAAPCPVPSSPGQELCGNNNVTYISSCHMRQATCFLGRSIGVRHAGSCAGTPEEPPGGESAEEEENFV
Sequence of Alpha-bungarotoxin (Bungarus multicinctus) (P60615 whole entry, looked up): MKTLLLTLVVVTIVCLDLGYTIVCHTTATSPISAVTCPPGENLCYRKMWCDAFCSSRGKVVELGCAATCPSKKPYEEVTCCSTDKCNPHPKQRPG
Sequence of Dickkopf-related protein 1 (Homo sapiens) (O94907 whole entry, looked up): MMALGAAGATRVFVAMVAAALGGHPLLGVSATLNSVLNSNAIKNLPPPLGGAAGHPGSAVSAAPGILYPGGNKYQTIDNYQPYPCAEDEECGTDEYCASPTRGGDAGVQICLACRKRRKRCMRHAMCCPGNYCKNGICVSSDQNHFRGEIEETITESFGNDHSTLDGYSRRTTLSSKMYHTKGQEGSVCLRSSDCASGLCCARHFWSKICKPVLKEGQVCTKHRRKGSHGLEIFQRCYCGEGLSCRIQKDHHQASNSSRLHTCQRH
Sequence of Torsin-1A-interacting protein 1 (Homo sapiens) (Q5JTV8 whole entry, looked up): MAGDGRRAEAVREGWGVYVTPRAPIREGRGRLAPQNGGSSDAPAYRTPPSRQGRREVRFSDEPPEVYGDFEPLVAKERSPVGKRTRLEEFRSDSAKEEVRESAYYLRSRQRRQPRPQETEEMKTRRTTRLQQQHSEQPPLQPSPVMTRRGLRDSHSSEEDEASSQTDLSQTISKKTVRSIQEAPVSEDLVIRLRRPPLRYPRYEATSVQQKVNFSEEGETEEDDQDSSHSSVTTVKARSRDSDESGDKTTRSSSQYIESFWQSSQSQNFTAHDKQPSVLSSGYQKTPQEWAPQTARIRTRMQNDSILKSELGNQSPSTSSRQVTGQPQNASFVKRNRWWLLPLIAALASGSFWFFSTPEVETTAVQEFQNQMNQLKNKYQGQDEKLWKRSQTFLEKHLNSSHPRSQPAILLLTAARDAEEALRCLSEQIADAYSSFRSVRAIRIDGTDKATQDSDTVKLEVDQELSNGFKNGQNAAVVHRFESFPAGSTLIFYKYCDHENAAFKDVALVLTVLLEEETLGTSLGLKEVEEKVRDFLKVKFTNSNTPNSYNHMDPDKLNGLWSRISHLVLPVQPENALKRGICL
Sequence of Epidermal growth factor receptor (Homo sapiens) (P00533 whole entry, looked up): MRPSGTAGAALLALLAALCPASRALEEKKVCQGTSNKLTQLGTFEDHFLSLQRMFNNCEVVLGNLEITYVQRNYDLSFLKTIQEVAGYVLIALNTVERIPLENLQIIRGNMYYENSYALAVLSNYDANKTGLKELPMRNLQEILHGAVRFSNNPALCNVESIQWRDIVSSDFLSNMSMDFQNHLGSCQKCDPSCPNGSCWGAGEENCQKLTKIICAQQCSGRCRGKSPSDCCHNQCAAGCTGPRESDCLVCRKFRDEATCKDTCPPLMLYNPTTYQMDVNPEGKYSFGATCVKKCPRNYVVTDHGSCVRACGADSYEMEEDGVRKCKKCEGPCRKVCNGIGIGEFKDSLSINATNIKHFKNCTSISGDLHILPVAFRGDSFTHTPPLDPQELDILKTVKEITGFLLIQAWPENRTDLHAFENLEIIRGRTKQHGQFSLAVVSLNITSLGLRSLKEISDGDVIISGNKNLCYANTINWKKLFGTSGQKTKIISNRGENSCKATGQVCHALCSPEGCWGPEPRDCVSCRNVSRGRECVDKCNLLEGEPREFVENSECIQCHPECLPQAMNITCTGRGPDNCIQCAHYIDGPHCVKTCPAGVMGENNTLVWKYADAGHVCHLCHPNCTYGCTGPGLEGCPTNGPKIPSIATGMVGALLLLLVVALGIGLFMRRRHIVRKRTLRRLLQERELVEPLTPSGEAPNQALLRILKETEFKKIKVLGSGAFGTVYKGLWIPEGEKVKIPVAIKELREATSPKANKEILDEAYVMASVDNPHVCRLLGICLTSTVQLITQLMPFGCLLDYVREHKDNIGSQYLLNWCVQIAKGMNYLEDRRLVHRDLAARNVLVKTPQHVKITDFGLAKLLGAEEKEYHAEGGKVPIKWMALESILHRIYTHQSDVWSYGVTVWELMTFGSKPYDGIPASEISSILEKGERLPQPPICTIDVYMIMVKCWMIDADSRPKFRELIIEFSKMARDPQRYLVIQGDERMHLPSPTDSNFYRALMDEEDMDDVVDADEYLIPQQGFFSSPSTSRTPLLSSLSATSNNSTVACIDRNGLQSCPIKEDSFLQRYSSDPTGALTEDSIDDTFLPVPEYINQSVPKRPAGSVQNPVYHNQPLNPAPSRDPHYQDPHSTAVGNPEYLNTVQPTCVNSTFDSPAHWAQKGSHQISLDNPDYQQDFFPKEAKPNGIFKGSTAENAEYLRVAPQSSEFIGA
Sequence of Left-right determination factor 2 (Homo sapiens) (O00292 whole entry, looked up): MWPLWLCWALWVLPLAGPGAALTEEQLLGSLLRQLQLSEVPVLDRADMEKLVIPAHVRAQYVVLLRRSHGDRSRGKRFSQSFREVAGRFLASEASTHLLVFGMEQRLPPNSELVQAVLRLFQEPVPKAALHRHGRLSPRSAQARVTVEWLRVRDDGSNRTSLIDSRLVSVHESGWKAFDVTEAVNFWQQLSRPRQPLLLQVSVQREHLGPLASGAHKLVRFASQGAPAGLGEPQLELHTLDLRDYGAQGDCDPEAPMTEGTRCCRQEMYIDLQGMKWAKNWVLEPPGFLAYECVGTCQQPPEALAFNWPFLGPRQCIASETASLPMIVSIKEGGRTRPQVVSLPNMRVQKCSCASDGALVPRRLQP
Sequence of Fibroblast growth factor 10 (Homo sapiens) (O15520 whole entry, looked up): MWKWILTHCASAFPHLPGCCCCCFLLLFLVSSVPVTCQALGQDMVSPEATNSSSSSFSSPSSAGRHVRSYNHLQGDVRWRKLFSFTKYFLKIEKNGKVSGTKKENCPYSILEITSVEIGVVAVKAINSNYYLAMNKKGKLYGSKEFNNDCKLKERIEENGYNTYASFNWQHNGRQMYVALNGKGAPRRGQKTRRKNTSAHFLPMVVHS

`CO[C@H]1O[C@H](CO)[C@@H](OC(=O)Nc2ccc(C#N)cc2)[C@@H]2OC(=O)[C@H](Cc3cccc(Br)c3)C/C=C/C[C@@H](Cc3cccc(Br)c3)C(=O)O[C@@H]12`: the composite z-score in [1] is 0.717; in [2], 0.617; in [3], 0.534; in test [5], 0.788; in test [6], -0.037; in test [7], 0.223. For the same compound, the composite z-score is 0.707 in test [8]; 0.336 in test [9]; -0.247 in test [10]; 1.02 in test [11]; 0.721 in test [13]; 0.211 in [14]. For the same compound, the composite z-score was -0.121 in test [15]; -0.104 in [16]; 0.326 in test [17]; 0.886 in test [18]; 0.318 in [19]; 0.764 in [20]. The figures for the z-score in [4] and in test [12] were 1.5 (inactive) and -3.4, respectively.

With `CO[C@H]1O[C@H](CO)[C@@H](OC(=O)Nc2cccc(F)c2)[C@H](OC(=O)Nc2ccccc2-c2ccccc2)[C@H]1OC(=O)Nc1ccccc1-c1ccccc1`, the composite z-score stood at 1.26 in test [1]; 0.255 in test [2]; 0.735 in test [3]; 1.46 in test [5]; 1.33 in [6]; 0.321 in test [7]. The composite z-score worked out at 1.3 in test [8]; 0.585 in test [9]; 0.664 in test [10]; 1.48 in [11]; 0.494 in [13]; 0.88 in test [14]. The composite z-score in test [15] was -0.305; in test [16], 0.0692; in test [17], -0.0977; in test [18] it was 0.895; in test [19], 1.09; in test [20], 0.816. For the same compound, the values for the z-score in test [4] and in test [12] were 4.28 (inactive) and -3.82, respectively.

Regarding `O=C(O)[C@@H]1C[C@@H]2C(=O)N3CCC[C@H]3C(=O)N2[C@@H]1c1cccc(OCCO)c1`, the composite z-score turned out to be 2.07 in test [1]; 2.67 in test [2]; 1.72 in test [3]; 1.36 in test [5]; 1.44 in [6]; 1.41 in test [7]. The composite z-score in test [8] stood at 1.54; in test [9], 1.9; in [10], 1.98; in test [11], 1.49; in test [13], 1.56; in [14], 1.69. The composite z-score worked out at 0.815 in test [15]; 0.94 in test [16]; 2.65 in test [17]; 3.05 in [18]; 3.85 in test [19]; 2.99 in test [20]. Also, the results for the z-score in test [4] and in test [12] were 0.0627 (inactive) and -0.444, respectively.

`COC(=O)[C@@]1(Cc2ccc(OC)cc2)[C@H]2c3cc(C(=O)N4CCCC4)n(Cc4cc(C)n(C)n4)c3C[C@H]2CN1C(=O)c1ccccc1`: the composite z-score is 1.74 in [1]; 1.26 in test [2]; 1.17 in test [3]; 1.32 in test [5]; 0.666 in test [6]; -0.158 in test [7]. Also, the composite z-score in test [8] was 0.0098; in test [9], -0.712; in test [10] it was 0.104; in test [11], 0.712; in test [13], 0.78; in test [14] it was 1.46. The composite z-score came out at 0.81 in [15]; 0.23 in test [16]; 0.4 in test [17]; 0.352 in test [18]; 1.21 in test [19]; 0.769 in test [20]. Also, the figures for the z-score in test [4] and in test [12] were 0.317 (inactive) and -1.38, respectively.

Consider `COCCOC(=O)N1C(=O)[C@@]2(c3cc(C#CCNC(N)=O)ccc31)[C@H](c1ccc(O)cc1)N1[C@H](c3ccccc3)[C@H](c3ccccc3)OC(=O)[C@H]1[C@@H]2C(N)=O`, for which the composite z-score in test [1] was -0.583; in test [2] it was -0.224; in test [3], 0.444; in test [5] it was -1.62; in test [6], -1.32; in [7] it was -1.9. Moreover, the composite z-score in [8] is -2.16; in [9], -1.86; in test [10], -1.08; in test [11] it was -0.8; in test [13] it was -2.24; in test [14] it was -0.747. The composite z-score in test [15] is 0.502; in test [16], -0.377; in [17], -0.378; in [18], -0.0585; in test [19], -0.448; in test [20], -2.27. For the same compound, the z-score was 0.00136 (inactive) in [4] and -0.101 in [12].

These data come from PubChem BioAssay.
